Screening results from PubChem BioAssay.
KB-3-1 tox – KB-3-1 parental cell cytotoxicity; hit rate 1.4% among 400,000; KB-3-1 viability, CellTiter-Glo ATP luminescence, 72 h; Potency, µM (doses to about 46.1 µM), hits mostly cytotoxic; AID 1347075; also: nearly all actives have a fitted effect of over 60% in size
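Multi-concentration cytotoxicity screen in KB-3-1 cells grown in DMEM lacking phenol red with 10% FBS. After 72 h at 37 °C with compound, ATP-dependent luminescence was recorded.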
S2 tox – reduces viability in counter-screen for ATXN expression inhibitors; S2 cells (HEK-293 line with an ATXN2-luciferase reporter) viability, CellTiter-Fluor protease fluorescence, 24 h; Potency, µM (doses to about 56.7 µM), actives largely listed as cytotoxic; hit rate 0.49% among 400,000; AID 651635; also: nearly all actives have a fitted effect of over 40% in size
KB-V1 cytotox – KB-V1 MDR subline cytotoxicity; KB-V1 MDR cells viability, CellTiter-Glo, 72 h; Potency, µM (top dose mostly 46.1 µM), hits mostly cytotoxic; hit rate 3.4% among 400,000; also: nearly all actives have a fitted effect of over 60% in size
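Readout: CellTiter-Glo luminescence, 10 min after addition. Cells: KB-V1 MDR subline, 72 h at 37 degrees C with compound. Analysis: corrected, normalized data fitted to concentration-effect curves.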
HT1080 IDH1KD tx – kills HT-1080 cells with IDH1 knockdown; HT-1080 IDH1 knockdown viability, ATP luminescence, 48 h; Potency, µM (titrated, usually from 46.1 µM), actives largely listed as cytotoxic; hit rate 2% among 360,000; AID 686971
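Using the IDH1-knockdown HT-1080 line run in the same batch and compound series as the NT line, viability after 48 h at 37 °C was determined by CellTiter-Glo luminescence and expressed as % activity.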
HT1080-NT tox – kills 2HG-producing HT-1080-NT fibrosarcoma cells | HT-1080-NT fibrosarcoma viability, CellTiter-Glo ATP luminescence, 48 h | Potency, µM (titrated, usually from 46.1 µM), actives largely listed as cytotoxic | hit rate 1.6% among 360,000 | AID 686970;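 also: NT is the 2HG producing partner of a matched IDH1 knockdown line; nearly all actives have a fitted effect of over 55% in size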
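A 48-hour cytotoxicity screen used HT-1080-NT cells plated 2 hours before compound delivery. ATP-based CellTiter-Glo luminescence measured viability, normalized to DMSO and no-cell controls.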
ATXN2 expr inh – inhibitors of ATXN2 expression. hit rate 0.72% among 360,000. Potency, µM (doses to about 57 µM), actives largely listed as inhibitors. HEK-293 ATXN2-luciferase reporter, luminescence, 24 h; also: nearly all actives have a fitted effect of over 55% in size
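ATXN2-luciferase reporter cells (luciferase flanked by upstream and downstream ATXN2 gene portions) were treated 24 h at 37 °C with compounds at up to 57 uM. SteadyGlo luminescence gave expression; GF-AFC fluorescence gave viability.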
A number is an active result; – = inactive; ? = inconclusive; · = not tested or not shown; ! = a repeat was not active. Only some compounds are listed: those with a hit (about 6.2% of all), similar ones and a draw of the others. Calls follow the shape of the dose curve; as a rule, active = well fitted curve in the direction sought with a large enough effect; inconclusive = small, poorly fitted or top-dose-only effect, or another doubt; inactive = no such curve, though single readings can be large; an effect the other way counts as inactive or inconclusive.

SMILES | KB-3-1 tox | S2 tox | KB-V1 cytotox | HT1080 IDH1KD tx | HT1080-NT tox | ATXN2 expr inh
NC(=O)C1CCN(CC(=O)Nc2ccc3c(c2)OCCO3)CC1 | – | – | – | – | – | –
CCN(Cc1ccccc1)c1ccc(/C=N/NS(=O)(=O)c2cccc([N+](=O)[O-])c2)cc1 | – | – | 16µM | – | – | –
CC(OC(=O)c1ccccc1NS(=O)(=O)c1cccc(N)c1)C(=O)N(C)Cc1ccccc1 (centres undefined) | ? | ? | 3.66µM | – | – | –
O=C(NCCCN1CCN(c2ccc(F)cc2)CC1)Nc1ccc(Cl)cc1 | – | ? | – | · | · | ?
Cc1ccc(S(=O)(=O)NCCCN(C)C)cc1 | – | – | – | – | – | –
CCCc1ccc(OCc2ccc(C(=O)N3CCN(c4ccccn4)CC3)o2)c(OC)c1 | – | – | 3.7µM | ? | ? | ?
COc1ccc(C(OCC(O)CNC(C)c2ccccc2)c2ccc(OC)cc2)cc1 (centres undefined) | – | – | ? | 20.6µM | ? | –
COc1cc(C2C(C#N)=C(N)N(N(C)C)C3=C2C(=O)CC(C)(C)C3)ccc1O (centres undefined) | – | – | – | – | – | –
O=C(O)c1cccnc1Nc1ccc(Cl)cc1 | 7.3µM | – | 12µM | – | – | –
Cc1nc(SCc2nc3ccc(Br)cc3[nH]2)c2oc3ccccc3c2n1 | – | – | – | · | · | –
CN(C)c1ccc(-c2noc(C3CCN(S(=O)(=O)c4ccc(C(=O)O)cc4)CC3)n2)cc1 | ? | – | – | – | – | –
CN(C)c1ccc(S(=O)(=O)c2ccc(Cl)cc2)cc1 | – | – | – | – | – | –
COc1ccc(C(=O)Nc2ccc3ccccc3c2)cc1OC | – | – | – | – | – | –
COC(=O)[C@@]12C[C@@H](CC(=O)N3CCOCC3)C(=O)N(CCc3ccc(OC)c(OC)c3)C1=CCC(C)(C)C2 | – | · | – | – | – | ·
CCOC(=O)c1sc(=S)n(Cc2ccccc2)c1C | – | ? | – | – | – | –
CC(=O)COc1ccc2c3c(c(=O)oc2c1)CCCC3 | – | – | 12µM | – | – | –
COC(=O)c1sc2ccccc2c1NC(=O)c1ccc(S(=O)(=O)N2CC(C)CC(C)C2)cc1 (centres undefined) | – | – | – | – | – | –
COc1cccc(/C=C2\SC(=S)N(CCC(=O)NC3C=CS(=O)(=O)C3)C2=O)c1 (centres undefined) | ? | – | – | ? | 16µM | –
CC(C)C1C(=O)N(Cc2cn(CCC3OCCO3)nn2)CCS(=O)(=O)N1Cc1ccc(-c2ccc(Cl)c(Cl)c2)cc1 (centres undefined) | ? | ? | – | 18µM | ? | ?
CC1CC(C)CN(CCCNC(=O)c2csc3c2CCCC3)C1 (centres undefined) | – | – | 16µM | – | – | –
C=CCC[C@H](Cc1ccc(F)cc1)C(=O)OC[C@H](Cc1c[nH]c2ccccc12)NC(=O)[C@H](CC=C)CC(=O)N[C@H](CO)Cc1ccccc1 | – | ? | – | – | – | –
COc1cc(/C=N/Nc2snc(SC)c2C#N)cc(OC)c1OC | ? | ? | – | 4.61µM | ? | 3.16µM
COC(=O)c1c(OCc2ccccn2)cc(=O)n2c1CCN(Cc1ccc3nsnc3c1)CC2 | · | – | · | · | · | ·
CCOC(=O)N1CCN(c2c(F)cc3[nH]c(=S)[nH]c3c2Br)CC1 | ? | – | 8.2µM | ? | 16µM | –
CCCCCCSc1cccc(-c2nc3cc(C)ccn3c2NC2CCCCC2)c1 | – | – | ? | – | – | ?
SMILES | KB-3-1 tox | S2 tox | KB-V1 cytotox | HT1080 IDH1KD tx | HT1080-NT tox | ATXN2 expr inh
COc1ccccc1NC(=O)Nc1cnccn1 | ? | – | 4.1µM | – | – | –
CN(C)c1ccc(/C=C2\C=Cc3ccccc32)cc1Cl | – | · | ? | · | · | ·
N#CC1=C(N)Oc2cc(N)ccc2C1c1cccc(F)c1 (centres undefined) | 5.2µM | – | ? | 2.3µM | 2.9µM | –
CC1CCc2nc(NC(=O)c3ccc(S(=O)(=O)N4CCCc5ccccc54)cc3)sc2C1 (centres undefined) | – | – | ? | – | – | –
Cc1cc(C)cc(-n2ccnc2SCC(=O)Nc2cccc3ccccc23)c1 | – | – | – | · | · | –
O=C(Cn1c(=O)c2sccc2n(Cc2cccc([N+](=O)[O-])c2)c1=O)NCCc1ccccc1 | – | – | 8.2µM | ? | – | –
Cc1cc(=O)n2nc(N3CCC(C(=O)Nc4ccc(C)c(Cl)c4)CC3)sc2n1 | – | – | – | · | · | –
C[C@@H]1CN([C@H](C)CO)C(=O)c2c(c3ccccc3n2C)-c2ccccc2CO[C@H]1CN(C)C(=O)c1cc(Cl)cc(Cl)c1 | – | – | – | – | – | –
FC(F)(F)c1cccc(Sc2nc(-c3ccccc3)nnc2C(F)(F)F)c1 | 21µM | 28µM | ? | ? | ? | ?
COC(=O)/C(=N/Nc1ccccc1)N1CCCc2ccccc21 | ? | – | 21µM | – | – | –
Clc1ccc2c(N/N=C/c3ccc(Br)cc3)ccnc2c1 | ? | ? | – | ? | ? | –
CC(C)[C@H]1c2ccc(F)cc2CC[C@@]1(CCN(C)CCCc1nc2ccccc2[nH]1)OC(=O)C1CC1 | ? | · | 20.6µM | · | · | ·
COc1cccc(/C=N/Nc2ncnc3scc(-c4ccccc4)c23)c1OC | – | – | – | 11µM | 20µM | –
O=C(CCN1C(=O)S/C(=C\c2ccccc2)C1=O)N1CCCCC1 | – | – | – | – | – | –
COC(=O)CCC(=O)NC(=S)Nc1sc(C)c(C)c1C(N)=O | 0.651µM | ? | 1.64µM | 0.326µM | ? | –
CN(Cc1cnc2nc(N)nc(N)c2n1)c1ccc(C(=O)N[C@@H](CCC(=O)O)C(=O)O)cc1 | 0.065µM! | ? | 0.029µM! | 0.046µM! | 0.0052µM! | 32µM!
COC(=O)C(Cc1cnc(Cl)s1)(C(=O)OC)c1ccc([N+](=O)[O-])cc1[N+](=O)[O-] | ? | – | ? | – | – | –
CCOC(=O)[C@]12CCC=C1N(Cc1cccc3ccccc13)C(=O)[C@H](CC(=O)NCCc1ccccc1OC)C2 | ? | ? | 15µM | – | – | –
N#C/C(=C\c1cccc2ccccc12)c1nn(-c2ccccc2)c(N)c1C#N | – | – | – | ? | ? | –
COc1cccc2c1-c1c(O)cccc1C2=O | – | – | – | – | – | ·
COC(=O)c1ccccc1NC(=O)c1ncoc1-c1ccco1 | – | – | – | · | · | –
CC(=O)Oc1ccc(C(=O)Cc2ccc3ccccc3n2)c(O)c1C | – | – | – | – | – | –
COc1ccc(NS(=O)(=O)c2cc(OC)ccc2OC)cc1 | – | – | – | – | – | –
CCN(Cc1ccccc1)S(=O)(=O)c1nc2nc(C)c(C)c(C)n2n1 | – | – | 18.4µM | – | – | –
Cc1ccc(C(=O)NC2c3ccccc3-c3ccccc32)cc1 | 6.5µM | ? | 5.2µM | 2.6µM | ? | –
